iPSC survival up – enhancers of human iPSC single-cell survival. AID 602274. actives 0.044% (n = 360,000). hiPSC single-cell survival, ATPlite luminescence; 100% = ROCK inhibitor wells, 0% = DMSO. survival enhancement, % at 20 µM; in the data active means survival enhancement above about 18%;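 further: cells exposed to compounds for 16 hours before the ATP read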
ABCB6 inh 2 – inhibitors of human ABC transporter ABCB6 | actives 0.19% (n = 360,000) | K562-ABCB6 porphyrin accumulation, flow cytometry, 1 h; hits give low values | fluorescence ratio to DMSO, % at 10 µM;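 active means fluorescence ratio to DMSO below 75%, the collection mean minus 3 SD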;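 further: signal is porphyrin accumulated inside mitochondria; 100% equals median channel fluorescence of DMSO control wells; lower ratio means ABCB6 inhibition with less porphyrin fluorescence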
Target sequence (Q9NP58 whole entry, looked up): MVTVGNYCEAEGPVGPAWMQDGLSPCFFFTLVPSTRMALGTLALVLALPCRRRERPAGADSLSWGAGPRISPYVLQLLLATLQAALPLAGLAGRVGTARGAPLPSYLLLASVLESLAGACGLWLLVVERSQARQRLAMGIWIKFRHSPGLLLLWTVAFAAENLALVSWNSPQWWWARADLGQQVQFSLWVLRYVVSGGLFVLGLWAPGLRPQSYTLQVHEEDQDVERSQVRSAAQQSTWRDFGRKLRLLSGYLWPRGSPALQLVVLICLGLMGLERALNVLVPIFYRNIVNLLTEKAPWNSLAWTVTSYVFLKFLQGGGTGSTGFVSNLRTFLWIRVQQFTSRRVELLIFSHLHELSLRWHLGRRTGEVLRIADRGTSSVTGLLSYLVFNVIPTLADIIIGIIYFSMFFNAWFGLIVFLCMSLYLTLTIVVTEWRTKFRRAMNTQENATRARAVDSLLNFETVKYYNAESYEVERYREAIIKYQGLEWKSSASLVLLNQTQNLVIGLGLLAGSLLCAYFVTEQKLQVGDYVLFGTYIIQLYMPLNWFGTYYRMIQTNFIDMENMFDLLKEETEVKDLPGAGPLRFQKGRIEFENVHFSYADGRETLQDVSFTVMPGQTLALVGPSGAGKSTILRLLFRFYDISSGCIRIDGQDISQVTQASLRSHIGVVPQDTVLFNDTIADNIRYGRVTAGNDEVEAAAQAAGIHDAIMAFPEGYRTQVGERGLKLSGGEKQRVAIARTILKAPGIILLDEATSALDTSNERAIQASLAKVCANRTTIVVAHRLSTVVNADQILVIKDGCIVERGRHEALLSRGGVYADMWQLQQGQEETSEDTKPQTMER
GSIS activator – GLuc luminescence reporter in INS-1E cells, primary screen for activators of glucose-dependent secretion of insulin; INS-1E GLuc reporter insulin secretion, 2-3 h; activation, % at 16.6 µM; actives 0.61% (n = 370,000);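 active means lowest replicate activation of at least 40%, so every replicate reaches that level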;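 further: 0% = median of neutral control wells and 100% = median of IBMX positive control wells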
NRP1-CendR mod – alters CendR peptide binding to human NRP-1; O14786; FAM-RPARPAR peptide binding to NRP-1, fluorescence polarization; inhibition, % at 25 µM; actives 0.85% (n = 360,000); AID 602438;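 active means inhibition or corrected inhibition above about 18%, plus a signal ratio from 0.5 to 1.5, limit read from the data, passing the limit was not always enough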
ARNT-TACC3 inh – disrupts binding between human ARNT and TACC3; AID 623870; Q9Y6A5; inhibition, % at 9.99 µM; actives 0.66% (n = 390,000); AlphaScreen His-ARNT PAS-B/GST-TACC3 binding, luminescence; TACC3 fragment carries E629A point mutation;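 active means mean inhibition of replicates at least 50% and at least half of replicates each reaching 50%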;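 further: 0% = complete ARNT plus TACC3 wells and 100% = ARNT alone without TACC3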
Numbers without * were called inactive; / = no result given; + = active, no number. A selection: hits, their analogues and other compounds. The true share with any hit is near 1.8%.

SMILES | iPSC survival up | ABCB6 inh 2 | GSIS activator | NRP1-CendR mod | ARNT-TACC3 inh
COC(=O)C1N2C(=O)[C@@H](NC(=O)COc3ccccc3)[C@H]2SC1(C)C (stereo not given in full) | 0.6 | 100.0 | 0.8 | 31.1* | -3.2
O=C(N/N=C/c1cc([N+](=O)[O-])ccc1O)C1CC1 | 0.8 | 98.0 | / | 2.9 | 54.2*
CC(C)NC(=O)Nc1ccc2c(c1)C(=O)N([C@@H](C)CO)C[C@@H](C)[C@@H](CN(C)C(=O)c1ccncc1)OCCCC[C@@H](C)O2 | / | / | 7.0 | / | -0.8
Cc1cccc(N2CCN(C(=O)C3(S(=O)(=O)c4ccc(Cl)cc4)CC3)CC2)c1C | -0.4 | 98.0 | -19.8 | -3.4 | 49.7*
OC(CN1CCN(Cc2ccccc2)CC1)Cn1c2ccccc2c2ccccc21 (stereo not given) | 0.8 | 93.0 | -28.8 | 4.1 | 10.5
CC(=O)Nc1ccc2c(O)cc(S(=O)(=O)O)cc2c1 | -3.9 | 99.0 | 12.0 | -26.2 | -12.3
COc1ccc(C(=O)NCC(=O)OCC(=O)Nc2ccc(C)c(S(=O)(=O)N(C)C)c2)cc1OC | -0.6 | 95.0 | 68.0* | -1.2 | -0.5
CCOC(=O)CNC(=O)CSc1ccc2nnc(-c3ccc(F)cc3)n2n1 | -0.5 | 94.0 | 7.5 | 7.0 | -13.3
O=C(CC1CC1)N1CC2(C1)[C@H](c1ccccc1)[C@@H](CO)N2C(=O)C1CCOCC1 | / | / | 2.7 | / | /
O=S(=O)(Cc1ccccc1)N1CC2(C1)[C@@H](c1ccccc1)[C@H](CO)N2CC1CC1 | / | / | 12.7 | / | /
COc1cc2c(cc1NC(=O)c1cccc([N+](=O)[O-])c1)oc1ccccc12 | 2.8 | 90.0 | / | 2.2 | 0.2
Cc1cc(NC(=O)CCC(=O)N(c2ccccc2)C(C(=O)NC2CCCC2)c2cccs2)no1 (stereo not given) | 0.2 | 90.0 | / | 20.0* | 0.6
COc1ccc(C2NC(=S)NC3=C2N2CCC3CC2)cc1 (stereo not given) | 0.0 | 97.0 | / | -0.3 | +
O=C(O)c1cccc(-c2ccc(/C=N/Nc3nn[nH]n3)o2)c1 | -1.9 | 99.0 | 3.6 | -32.1 | 67.5*
c1ccc2c(CNc3ccc(CNc4ncn[nH]4)cc3)cccc2c1 | -3.5 | 110.0 | / | 31.9* | 3.1
CCNC(=O)C[C@@H]1CC[C@H](NS(=O)(=O)c2ccc(F)cc2)[C@H](CO)O1 | / | / | -7.2 | / | -8.2
Nc1csnc1C(=O)O | -1.6 | 100.0 | / | -0.7 | 45.9*
C[C@@H]1ON(C)[C@H]2C[C@H]3c4[nH]c5cccc(Br)c5c4CCN3C(=O)[C@@H]12 | / | / | 125.4* | / | /
CO[C@@H]1CN(C)C(=O)c2cc(NC(C)=O)ccc2OC[C@H](C)N(C(=O)c2ccc(F)cc2)C[C@H]1C | / | / | -1.7 | / | -3.4
O=C(O)c1cc2nc(-c3cccs3)cc(C(F)(F)F)n2n1 | 0.7 | 103.0 | -0.1 | 29.4* | /
C[C@@H]1CN([C@@H](C)CO)C(=O)c2cc(C#CCN(C)C)cnc2O[C@H]1CN(C)C(=O)c1ccc2c(c1)OCO2 | / | / | -1.9 | / | -2.1
O=C1CCCN1CCCN1C(=O)N[C@@H](Cc2ccccc2)C1=O | -0.5 | 100.0 | / | 7.0 | -7.8
CCc1nc2c(OCc3ccc(C(=O)OC)cc3)cccn2c1N(C)C(=O)CC(C)C | -0.2 | 89.0 | -30.6 | 25.8* | /
O=C(COC(=O)CCNS(=O)(=O)c1ccc(Cl)cc1)NCc1ccco1 | -0.3 | 90.0 | / | 19.3* | -6.9
Cc1csc(NC(C)c2nc3cc(C(F)(F)F)ccc3n2CCCO)n1 (stereo not given) | -0.9 | 87.0 | -10.6 | 35.4* | 1.7
SMILES | iPSC survival up | ABCB6 inh 2 | GSIS activator | NRP1-CendR mod | ARNT-TACC3 inh
CCN(CC)S(=O)(=O)c1ccc(C)c(NC(=O)CSc2ncc(C(F)(F)F)cc2Cl)c1 | 4.3 | 110.0 | 169.0* | -5.2 | /
C[C@H]1CN([C@@H](C)CO)C(=O)c2cccc(NC(=O)Nc3ccccc3)c2O[C@@H]1CN(C)CC1CC1 | / | / | 10.0 | / | 2.3
N#Cc1c(N)nc2c(c1N)CC(COc1ccccc1)O2 (stereo not given) | -1.9 | 98.0 | / | 11.3 | -0.7
COc1ccc(C2=NOC(C(=O)Nc3cccnc3)C2)cc1OC (stereo not given) | -0.6 | 96.0 | 75.0* | 5.0 | 1.8
Cc1c(Cl)cccc1NC(=O)c1ncn[nH]1 | 0.1 | 98.0 | -19.6 | 1.0 | 73.1*
CCc1nc2ccc(C(=O)NCCCN3CCCC3=O)cn2c1N(CCC(C)C)CCN(C)C | -3.5 | 96.0 | 48.7* | 8.7 | /
O=C(COC(=O)c1ccc([N+](=O)[O-])s1)NNC(=O)c1ccccc1 | 0.5 | 95.0 | / | -28.5 | 42.1*
Cc1ccc(NC(=O)c2ncn[nH]2)cc1 | 0.3 | 99.0 | 18.7 | -6.2 | -4.0
CCN(CC)c1ccc(C(=C2C=CC(=[N+](CC)CC)C=C2)c2ccccc2)cc1 | -3.9 | 86.0 | 13.7 | -1.1 | 22.8*
COc1ccc2c3c(n(C)c2c1)[C@@H](CO)N(C(=O)c1ccccc1)CC31CCN(C)CC1 | / | / | 9.2 | / | /
CC(Nc1nc(-c2ccc(F)cc2)cs1)c1nc2cc(Cl)c(Cl)cc2n1CCCO (stereo not given) | -4.1 | 97.0 | -10.3 | 3.1 | -2.1
CCCc1c(C)nc(N2CCN(c3ccccc3OC)CC2)[nH]c1=O | -0.2 | 100.0 | 1.5 | 31.9* | -1.2
COc1cccc(NC(=O)N2CC3(C2)[C@@H](c2ccccc2)[C@@H](CO)N3C(=O)C2CCCC2)c1 | / | / | -23.7 | / | /
CCOc1cc(OCC)nc(S(C)(=O)=O)n1 | -1.8 | 96.0 | 48.7* | -5.4 | -10.0
CC(=O)c1ccc(Nc2ncnc3ccc(Br)cc23)cc1 | -2.9 | 103.0 | / | -56.3 | /
CCN(CC)S(=O)(=O)c1ccc(-c2nnc(SCC(=O)N3c4ccccc4CC3C)n2CC)cc1 (stereo not given) | 2.5 | 102.0 | -31.4 | 25.5* | -5.0
Cc1ccc(NC(=O)COC(=O)c2cc(-c3cccs3)nn2-c2ccccc2)cc1[N+](=O)[O-] | 2.2 | 98.0 | 69.2* | 4.5 | 7.9
Cc1cc(C(=O)Nc2ccc3c(c2)C(=O)N(C)[C@@H]2CC[C@H](CC(=O)NCC(F)(F)F)O[C@@H]2CO3)no1 | / | / | 15.4 | / | -3.9
Cc1cccc(C2N=C(N)Nc3nc4ccccc4n32)c1 (stereo not given) | 1.3 | 95.0 | 55.8* | 7.5 | 2.9
C[C@H]1CC=CC[C@H](c2ccc3c(c2)OCO3)NC(=O)[C@@H](Cc2ccccc2)N(C)C(=O)c2ccccc2O1 (mixture of isomers) | / | / | -23.1 | / | /
CCOc1ccc2nc(SCC(=O)NCc3ccc(OC)cc3)[nH]c2c1 | 0.2 | 94.0 | -12.0 | 7.6 | -16.7
Cc1ccc(CNC(=O)c2ccc3nc4[nH]c5ccccc5c4nc3c2)cc1 | / | / | 61.3* | / | /

Bioassay records from PubChem.
